Sampled rows, rich in hits. Any-hit rate of the full collection: about 3.4%.
PP5 inh = PP5 phosphatase inhibitors, primary screen, biochemical, fluorescence | inhibition, % at 6.7 µM | hit rate 0.18% among 320,000 | purified PP5c, OMFP substrate fluorescence | AID 1987, 2009;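 active means inhibition above the campaign's mean inhibition across all tested compounds plus 3 SD, cut at about 9.5% in these data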;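 further: 0% = DMSO only and 100% = 100 µM cantharidin control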
PAFAH1B2 inh = PAFAH1B2 enzyme inhibitors, primary screen, biochemical, fluorescence polarization, human | Platelet-activating factor acetylhydrolase IB subunit alpha2 (Homo sapiens), P68402 | recombinant PAFAH1B2, FP-rhodamine activity probe | inhibition, % at 3.39 µM | hit rate 1.2% among 340,000;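 active means inhibition above the mean of all tested compounds plus 3 SD, cut at about 24% in these data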;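 further: 0% = enzyme with DMSO and 100% = wells lacking PAFAH1B2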
PAFAH2 FP inh = PAFAH2 enzyme inhibitors, primary screen, biochemical, fluorescence polarization, human. Platelet-activating factor acetylhydrolase 2, cytoplasmic (Homo sapiens), Q99487. recombinant PAFAH2, FP-rhodamine activity probe. inhibition, % at 3.39 µM. hit rate 0.99% among 340,000;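 active means inhibition above the mean over all tested compounds plus 3 SD, cut at about 30% in these data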;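 further: inhibitors block probe labeling of enzyme so polarization drops; 0% = enzyme with DMSO and 100% = wells lacking PAFAH2 protein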
PP1 inh = PP1-alpha phosphatase inhibitors, primary screen, counter-screen for PP5 inhibitor project, biochemical, fluorescence, OMFP substrate, single point; purified PP1alpha; inhibition, % at 6.7 µM; hit rate 0.9% among 320,000; AID 2235, 2010;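 active means inhibition above the mean inhibition of all tested compounds plus 3 SD, computed separately for each screening campaign, cut at about 15% in these data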
Target sequence (P62136 whole entry, looked up): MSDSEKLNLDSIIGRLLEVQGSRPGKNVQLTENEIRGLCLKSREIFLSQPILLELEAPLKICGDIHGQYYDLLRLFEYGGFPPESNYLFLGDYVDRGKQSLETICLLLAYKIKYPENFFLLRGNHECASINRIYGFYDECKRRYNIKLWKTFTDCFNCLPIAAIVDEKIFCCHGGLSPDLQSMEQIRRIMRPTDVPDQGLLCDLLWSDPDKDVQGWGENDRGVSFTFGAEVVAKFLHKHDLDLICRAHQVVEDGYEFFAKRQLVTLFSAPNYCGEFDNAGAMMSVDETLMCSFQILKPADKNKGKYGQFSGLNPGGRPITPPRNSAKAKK
pPAFAH FP inh = pPAFAH enzyme inhibitors, primary screen, biochemical, fluorescence polarization, human | recombinant pPAFAH, FP-rhodamine probe fluorescence polarization | AID 463082, 2010 | inhibition, % at 3.39 µM | hit rate 1.5% among 330,000 | Platelet-activating factor acetylhydrolase (Homo sapiens), Q13093;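 active means inhibition above the mean inhibition across the screen plus 3 SD, cut at about 25% in these data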;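 further: inhibitors block binding of the rhodamine activity-based probe so polarization drops; 0% = enzyme with DMSO and 100% = wells lacking pPAFAH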
PAFAH1B3 inh = PAFAH1B3 enzyme inhibitors, primary screen, biochemical, fluorescence polarization, human | recombinant PAFAH1B3, FP-rhodamine probe | inhibition, % at 3.39 µM | hit rate 0.28% among 340,000 | Platelet-activating factor acetylhydrolase IB subunit alpha1 (Homo sapiens), Q15102;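 active means inhibition above the screen-wide average of all tested compounds plus 3 SD, cut at about 25% in these data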;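 further: 0% = enzyme with DMSO only and 100% = wells lacking PAFAH1B3 protein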
Target sequence (Q15102 whole entry, looked up): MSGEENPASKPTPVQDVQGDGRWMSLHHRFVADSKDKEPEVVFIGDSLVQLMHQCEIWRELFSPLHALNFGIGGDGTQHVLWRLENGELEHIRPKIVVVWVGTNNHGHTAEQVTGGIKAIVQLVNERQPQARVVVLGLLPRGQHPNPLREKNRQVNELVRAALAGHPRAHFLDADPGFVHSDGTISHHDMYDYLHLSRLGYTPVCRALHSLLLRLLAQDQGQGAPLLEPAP
pPAFAH FP conf = pPAFAH (PLA2G7) enzyme inhibitors, confirmation, biochemical, fluorescence polarization, human | hit rate 72% among 2,300 | recombinant pPAFAH, FP-Rh probe fluorescence polarization | shares compounds with pPAFAH FP inh | inhibition, % at 3.39 µM | AID 463230, 2010;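 active means mean inhibition of the triplicate above the hit cutoff set for the earlier primary screen, cut at about 25% in these data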;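 further: 0% = enzyme with DMSO and 100% = wells lacking pPAFAH enzyme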
* marks the source's active call; other numbers are inactive results; . = not tested or not shown.

SMILES | PP5 inh | PAFAH1B2 inh | PAFAH2 FP inh | PP1 inh | pPAFAH FP inh | PAFAH1B3 inh | pPAFAH FP conf
CC(=O)C1=C(O)C(=O)N(c2ccc(O)cc2)C1c1cccc(F)c1 (stereo unspecified) | -1 | 6 | 2 | 2 | -3 | 16 | .
Cc1ccc(C)c(NC(=O)CSc2nnc(-c3ccncc3)o2)c1 | -1 | . | . | -1 | 0 | . | .
Cc1ccc(C)c(NC(=O)COC(=O)c2ccc3c(c2)OCO3)c1 | -1 | 2 | 20 | -3 | 5 | 16 | .
CCN(C(=O)CSc1cc(C)c2ccc(OC)cc2n1)C1CCS(=O)(=O)C1 (stereo unspecified) | 0 | 1 | -1 | -2 | -7 | 4 | .
Clc1cccc(-c2ccc(C3Nc4cccc5cccc(c45)N3)o2)c1 | . | 25* | -9 | . | 39* | 31* | 38*
COc1ccc(Br)cc1S(=O)(=O)N1CCCc2ccccc21 | 4 | 4 | -2 | 0 | -2 | 12 | .
N#C/C(=N\Nc1cccc(C(F)(F)F)c1)C(=O)c1csc(-c2cccnc2)n1 | 5 | 6 | 16 | 8 | 45* | 10 | 63*
CC1=C([N+](=O)[O-])C(c2cccc(Br)c2)C2=C(N1)c1ccccc1C2=O (stereo unspecified) | 4 | 6 | 5 | 6 | 38* | 3 | 26*
O=[N+]([O-])C1=C(Nc2cccc3ccccc23)CS(=O)(=O)C1 | 0 | 10 | 3 | 3 | 39* | 7 | 4
Cc1ccc(CNCCCn2cnc3c(OCc4ccccc4)ncnc32)o1 | . | 4 | -8 | . | . | 2 | .
Cc1cccc(N=C2NC(=O)/C(=C/C=C/c3ccco3)S2)c1C | 0 | 9 | 48* | 6 | 71* | 9 | 66*
CCCCCc1ccc(OCCCC[n+]2ccccc2)c(CCCCC)c1 | -1 | 6 | -9 | 13 | -5 | 8 | .
O=C1c2cc(Br)ccc2N(Cc2ccc(Br)cc2)S(=O)(=O)C1c1cc(Cl)c(Cl)cc1[N+](=O)[O-] (stereo unspecified) | . | 44* | 54* | . | 45* | 20 | 55*
Oc1cccc(-c2nnc(-c3cccc(O)c3)nn2)c1 | . | 3 | -8 | . | . | 9 | .
CC1=NN(c2ccccc2)C(=O)/C1=C/c1c(O)n(-c2ccc(F)cc2)[nH]c1=O | 7 | 47* | 48* | 11 | 54* | 44* | 53*
CCOc1ccc(NC(=S)NC(=O)/C=C/c2ccc(C)cc2)c([N+](=O)[O-])c1 | 0 | -2 | -9 | 2 | 38* | -21 | -2
CCc1nnc(NC(=O)c2sc3nc4c(cc3c2N)CCCCC4)s1 | 2 | 13 | -5 | 2 | 19 | 7 | .
O=S1(=O)CCN(OCc2ccc(Cl)cc2)CC1 | 0 | 9 | 12 | -2 | 3 | 9 | .
C/C(=N\NC(=O)c1cc(O)ccc1O)c1cccc(NC(=O)c2cccc(Cl)c2)c1 | 1 | 7 | 11 | 2 | 38* | 11 | 15
C=CCn1c(SC(C)C(=O)Nc2ccc(F)c(F)c2F)nnc1C1CC1 (stereo unspecified) | 2 | 0 | 0 | -5 | 35* | -7 | 2
C[C@H]1CN([C@@H](C)CO)C(=O)Cc2cc(NS(=O)(=O)c3ccc(Cl)cc3)ccc2O[C@@H]1CN(C)C(=O)Nc1cccc2ccccc12 | . | 12 | 16 | . | 49* | 13 | 54*
CC(OC(=O)c1ccccc1Nc1ccc(SC(F)F)cc1)C(N)=O (stereo unspecified) | -1 | 4 | -2 | 0 | 35* | 4 | 24
CN(C)C(=O)NC(Nc1ccc(Cl)cc1Cl)C(Cl)(Cl)Cl (stereo unspecified) | 1 | 1 | 9 | -2 | 42* | 4 | 4
CCNc1nc(SC(C(C)=O)C(C)=O)nc(N(C)C)n1 | 3 | 0 | 5 | -6 | 1 | 13 | .
NC1=NC(=O)/C(=C/c2cc(Br)c(O)c(Br)c2)S1 | -10 | -3 | 10 | -1 | 48* | 34* | 42*
SMILES | PP5 inh | PAFAH1B2 inh | PAFAH2 FP inh | PP1 inh | pPAFAH FP inh | PAFAH1B3 inh | pPAFAH FP conf
CC(=O)Nc1ccc(S(=O)(=O)N(C)Cc2ccccc2)cc1 | 0 | 0 | -1 | 6 | 5 | 7 | .
Cc1nc2ccccc2c(=O)n1NC(=O)c1ccc(Cl)c(Cl)c1 | 1 | -2 | -3 | 2 | 5 | -3 | .
CCOC(=O)C1=C(C)NC(SCc2cc(=O)[nH][nH]2)=C(C#N)C1c1cccs1 (stereo unspecified) | -1 | 4 | -2 | 6 | 47* | 0 | 13
O=C(O)CC(C(=O)O)N1C(=O)/C(=C/c2ccc(-c3nc4ccccc4s3)o2)SC1=S (stereo unspecified) | 2 | 7 | 34* | 11 | 65* | 18 | 42*
O=C(NN=Cc1ccc(Cl)cc1Cl)C1CC1 | . | 6 | 3 | . | . | -1 | .
COC(=O)COc1ccc(C2Nc3c(Cl)ccc(C(=O)O)c3C3C=CCC32)cc1 (stereo unspecified) | -1 | 3 | 28 | 0 | 36* | 6 | 11
CCN1/C(=C/C=C/c2oc3ccc(-c4ccccc4)cc3[n+]2CC)Oc2ccc(-c3ccccc3)cc21 | -49 | 26* | 29 | 11 | 59* | 19 | 13
O=C(NCC1CCCO1)C(c1ccncc1)N(Cc1cccs1)C(=O)Cn1nnc(-c2ccc(F)cc2)n1 (stereo unspecified) | -2 | 5 | 5 | -2 | 1 | 5 | .
COc1ccc(C(=O)N/N=C/c2sc3ccccc3c2O)cc1 | 2 | 8 | 21 | 12 | 13 | 17 | .
COc1ccc([C@H]2C(C(=O)O)=C[C@@H](C(C)(C)C)N2S(=O)(=O)c2ccccc2)cc1 | . | 9 | 5 | . | -2 | 1 | .
Cc1cc(O)c(CN(C)C)c2c1C(=O)/C(=C/c1ccco1)O2 | 2 | 2 | 3 | -3 | 14 | 18 | .
COc1ccc(C2/C(=C(\O)c3ccc4c(c3)CC(C)O4)C(=O)C(=O)N2Cc2cccnc2)c(OC)c1 (stereo unspecified) | 3 | 8 | 0 | 8 | -2 | 5 | .
CCC(=Nc1ccc(N)cc1)C1=C(O)C(C(=O)OC)C(C)(C)CC1=O (stereo unspecified) | 5 | -2 | 9 | 14 | 58* | 12 | 1
CCc1nc(-c2ccccc2)cc(=O)[nH]1 | -1 | -1 | 4 | -2 | 40* | 10 | 4
N[C@@H](Cc1cc(I)c(Oc2cc(I)c(O)c(I)c2)c(I)c1)C(=O)O | 1 | . | . | 16* | 44* | . | 39*
CCCCC(CCc1ccccn1)C(=O)c1ccccc1 (stereo unspecified) | . | 4 | 4 | . | . | 9 | .
COc1ccccc1CCCNC(=O)C1CCC(=O)N(Cc2ccccc2F)C1 (stereo unspecified) | 1 | 3 | 3 | 1 | -3 | -6 | .

Assay outcomes: PubChem BioAssay, The Scripps Research Institute Molecular Screening Center
